Results: PubChem BioAssay
Activity calls are given as the source filed them.

Key:
[1] = compound effects on lung adenocarcinoma cell viability – A549, calcein-AM fluorescence, 48 h, basal, profiling panel (AID 1162); conditions: higher = more signal
[2] = compound effects on differentiated 3T3-L1 adipocyte viability – cell-based, 3T3-L1 adipocytes, calcein-AM fluorescence, 48 h, basal, profiling panel (AID 1163); conditions: 3T3-L1 adipocytes viability, higher = more signal
[3] = compound effects on hepatocellular carcinoma cell viability – HepG2, calcein-AM fluorescence, 48 h, basal, profiling panel (AID 1164); conditions: higher = more signal
[4] = compound effects on multiple myeloma cell viability – MM1S, calcein-AM fluorescence, 48 h, basal, profiling panel (AID 1165); conditions: higher = more signal
[5] = calcein-AM signal in unstimulated myeloma cells – cell-based, calcein-AM fluorescence, 48 h, PK04 Diversity Set, profiling panel (AID 1166); conditions: RPMI8226 myeloma viability, higher = more signal;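 further: cells grown under basal conditions without added stimulus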
[6] = JC-1 mitochondrial signal, unstimulated HepG2 cells – cell-based, JC-1 fluorescence, 24 h, 100 nL compound, profiling panel (AID 1167); conditions: HepG2 mitochondrial potential, higher = more signal
[7] = JC-1 mitochondrial signal, unstimulated adipocytes – cell-based, JC-1 fluorescence, 3T3-L1 adipocytes, 24 h, 100 nL compound, profiling panel (AID 1168); conditions: JC-1 mitochondrial fluorescence, higher = more signal, called active from +8 up or from −8 down
[8] = JC-1 mitochondrial signal, unstimulated myeloma cells – cell-based, JC-1 fluorescence, RPMI8226, 24 h, 100 nL compound, profiling panel (AID 1169); conditions: JC-1 mitochondrial potential fluorescence, higher = more signal
[9] = JC-1 mitochondrial signal, unstimulated MM1S myeloma – cell-based, JC-1 fluorescence, 24 h, 100 nL compound, profiling panel (AID 1170); conditions: MM1S mitochondrial potential, higher = more signal
[10] = resazurin metabolic signal in A549 cells – cell-based, resazurin fluorescence, 24 h, PK04 Diversity Set, profiling panel (AID 1171); conditions: A549 viability, higher = more signal, called active from +8 up or from −8 down
Further: test concentration not given here.

SMILES	z-score [1]	z-score [2]	z-score [3]	z-score [4]	z-score [5]	z-score [6]	z-score [7]	z-score [8]	z-score [9]	z-score [10]
CC(C)C(O)C1C=CC2C(=O)N(c3ccccc3)C(=O)C2N1Nc1ccc(C#N)cc1 (stereo not given)	-0.777	-0.289	-0.114	-0.0628	-1.15	-0.421	-1.47 (inactive)	-0.775	-0.44	-0.796 (inactive)
CC(C)C[C@@H]1NC(=O)[C@H]2C[C@@H](C(=O)NCCCCCCNC(=O)CS)[C@@H](c3cccc(OCCO)c3)N2C1=O	0.0674	0.466	0.696	0.118	-0.0467	-0.569	0.844 (inactive)	-0.404	-0.343	0.0056 (inactive)
CCCC[C@@H]1C[C@H]1[C@@H](NC(=O)c1ccc(-c2ccccc2)cc1)c1ccc(-c2ccccc2)cc1	-1.78	0.441	-0.997	-2.17	-2.33	-0.922	-0.949 (inactive)	0.196	-0.391	0.719 (inactive)
N#Cc1ccc(NN2C(C(O)C3CCCCC3)C=CC3C(=O)N(c4ccccc4)C(=O)C32)cc1 (stereo not given)	-0.669	-0.515	0.595	-0.185	-0.32	-2.19	-2.17 (inactive)	0.234	0.318	-0.609 (inactive)
C[C@]1(C(=O)NCc2ccccc2)c2ccccc2C(=O)N(Cc2cc(F)cc(C(F)(F)F)c2)[C@H]1c1ccc(CO)cc1	0.179	-0.628	1.11	0.304	0.411	2.16	0.41 (inactive)	0.714	-0.765	-0.375 (inactive)
N#Cc1ccc(NN2C(C(O)c3ccc([N+](=O)[O-])cc3)C=CC3C(=O)N(c4ccccc4)C(=O)C32)cc1 (stereo not given)	-1.14	0.0202	-0.335	-0.237	-0.402	-1.91	-0.703 (inactive)	-0.993	0.0361	0.172 (inactive)
COCCOC(=O)N1C(=O)[C@@]2(c3cc(C#CCNC(N)=O)ccc31)[C@H](c1ccc(OCCO)cc1)N1[C@H](c3ccccc3)[C@H](c3ccccc3)OC(=O)[C@H]1[C@@H]2C(=O)N1CCc2cc(OC)c(OC)cc2C1	1.24	0.427	0.34	0.451	-0.172	-1.04	1.65 (inactive)	-0.489	-1.32	-0.189 (inactive)
O=C(O)[C@@]1(Cc2ccccc2)N=C(c2ccc(OCCCO)cc2)O[C@H]1c1ccccc1	0.83	-0.664	-0.235	0.275	0.237	0.628	1.29 (inactive)	-0.182	-0.558	0.575 (inactive)
O=C1C=CC(=O)[C@@H]2CC(COc3ccccc3)=C3[C@@H](CCc4ccccc4)OB(O)C[C@@H]3[C@H]12	-0.491	-1.23	-0.478	-3.22	-3.95	-3.77	-1.83 (inactive)	-1.01	-2.46	-0.108 (inactive)
COc1ccc(C(=O)Nc2cccc(CN3C(=O)[C@]4(O[C@H](CC(=O)N5CCC[C@H]5CO)[C@@H]([Si](C)(C)c5ccc(OC)cc5)[C@@H]4C)c4ccccc43)c2)cc1	-0.806	0.902	-3.13	-2.71	-4.33	-1.73	0.248 (inactive)	-1.1	-1.64	-2.2 (inactive)
CC(C)C(=C=CC[C@@H](O)c1ccccc1OCCO)C[C@@H](O)c1ccccn1	-0.158	0.0388	-0.0925	-0.757	0.0845	-0.687	-0.425 (inactive)	-0.0863	-0.0458	0.248 (inactive)
